Most compounds without a hit are left out; they make up all but 2.4% or so of the library.
WRN inhibitor = qHTS for Inhibitors of WRN Helicase; WRN helicase unwinding, fluorescent forked duplex, kinetic; actives 0.46% (n = 360,000); AID 651768, 2012; Bifunctional 3'-5' exonuclease/ATP-dependent helicase WRN (Homo sapiens), Q14191; Potency, µM (top dose mostly 114 µM), usual class: inhibitors; further: nearly all actives have a fitted effect of over 55% in size
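Screening of the MLSMR collection measured strand separation of a quenched forked DNA duplex (100 nM) by 20 nM WRN with 2 mM ATP, all final. Compounds were preincubated with enzyme 15 min at room temperature.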
POLI inh = qHTS for Inhibitors of Polymerase Iota; DNA polymerase iota (Homo sapiens), Q9UNA4; Pol iota fluorescent replication assay, 10 min; Potency, µM (highest dose often 115 µM), actives largely listed as inhibitors; actives 1% (n = 390,000)
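Pol iota at 10 nM preincubated 15 min with compounds at room temperature; reaction started with fluorescent substrate, 50 nM final. Fluorescence read kinetically at 0 and 10 min; buffer-only wells as negative control.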
POLB inh = qHTS Assay for Inhibitors of DNA Polymerase Beta; Pol beta primer extension/strand displacement, fluorescence kinetic; actives 1.3% (n = 340,000); AID 485314, 2010; Potency, µM (series often up to 114 µM), hits mostly inhibitors
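Kinetic readout of DNA synthesis with strand displacement by Pol beta. Compound and 10 nM enzyme sit 15 min at room temperature; 50 nM substrate starts the reaction, read immediately and at 10 min.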
Pol eta inh = qHTS for Inhibitors of Polymerase Eta; recombinant Pol eta, fluorescent DNA replication assay; DNA polymerase eta (Homo sapiens), Q9Y253; actives 1.2% (n = 390,000); Potency, µM (doses to about 114 µM), hits mostly inhibitors
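Fluorescent replication assay: 50 nM final substrate added after a 15 min room-temperature compound preincubation with 10 nM enzyme. Signal taken at 0 min and again at 10 min.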
FEN1 inh = qHTS Assay for the Inhibitors of Human Flap endonuclease 1 (FEN1) | actives 0.35% (n = 390,000) | Potency, µM (titrated, usually from 114 µM), hits mostly inhibitors | AID 588795, 2011 | Recombinant FEN1 flap cleavage, fluorescence, 15 min; further: nearly all actives have a fitted effect of over 65% in size
Target sequence (P39748 whole entry, looked up): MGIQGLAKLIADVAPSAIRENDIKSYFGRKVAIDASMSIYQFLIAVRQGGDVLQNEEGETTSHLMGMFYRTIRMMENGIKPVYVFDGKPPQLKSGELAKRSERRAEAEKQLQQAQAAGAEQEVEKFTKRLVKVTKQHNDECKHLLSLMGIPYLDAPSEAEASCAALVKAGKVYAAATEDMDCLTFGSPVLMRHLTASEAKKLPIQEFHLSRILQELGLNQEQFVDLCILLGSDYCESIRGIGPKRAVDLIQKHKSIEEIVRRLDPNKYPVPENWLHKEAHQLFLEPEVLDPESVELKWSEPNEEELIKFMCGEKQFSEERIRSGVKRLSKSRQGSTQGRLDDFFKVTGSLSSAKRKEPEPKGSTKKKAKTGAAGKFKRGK
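Quantitative HTS format: each compound was titrated, incubated with 10 nM nuclease for 15 min at room temperature, then challenged with flap substrate at 50 nM final. Signal change over 15 min gave concentration–effect curves.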
POLK inh = qHTS for Inhibitors of Polymerase Kappa; actives 0.53% (n = 400,000); purified Pol kappa, fluorescent DNA synthesis assay, 10 min; AID 588579, 2011; Potency, µM (doses to about 107 µM), actives largely listed as inhibitors; DNA polymerase kappa (Homo sapiens), Q9UBT6
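Enzyme at 10 nM met test compounds for 15 min at room temperature. Substrate addition (50 nM final) began the reaction, which was monitored by fluorescence at 0 and 10 min.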
Each line names hits and unclear results; the compound was inactive in the other large screens. The call rests on the fitted dose curve; in most records, active means well fitted curve in the direction sought with a large enough effect; inconclusive means small, poorly fitted or top-dose-only effect, or another doubt; inactive means no such curve, though single readings can be large; an effect the other way counts as inactive or inconclusive.

CC12CCC=CC1C(c1ccc(C(F)(F)F)cc1)N(Cc1ccccc1)C2=O (stereo not given)	none (no result: WRN inhibitor, POLB inh, Pol eta inh)
N#C/C(=C\c1ccc(-c2cccc(Cl)c2)o1)C(=O)Nc1cccc(C(F)(F)F)c1	POLI inh 89µM (no result: WRN inhibitor)
CC1CCN(S(=O)(=O)c2cc(C(=O)N3CCN(c4cccc(Cl)c4)CC3)n(C)c2)CC1	none (no result: WRN inhibitor)
C=C1C=C(C(F)F)n2ncc(C(=O)Nc3ccc(N(CC)CC)cc3)c2N1	none (no result: WRN inhibitor, POLB inh, Pol eta inh)
Cc1ccccc1NC(=O)Cn1nnc(C(=O)NCc2ccco2)c1N	none
Cc1sc2ncnc(N3CCN(Cc4ccccc4)CC3)c2c1-c1ccccc1	POLI inh 89µM, POLK inh inconclusive
CCC(CC)=NNc1ccc([N+](=O)[O-])cc1[N+](=O)[O-]	none
CCCc1cc(=O)[nH]c(-n2[nH]c3c(c2=O)CCCC3)n1	WRN inhibitor inconclusive, POLI inh 15.8µM
CCCCCCCCCC[N+](C)(C)CC/C=C1/c2ccccc2Sc2ccc(Cl)cc21	POLB inh 40µM, FEN1 inh inconclusive
C=CC1=C(C)C2=NC1=CC1=NC(=CC3=NC(=CC4=NC(=C2)C(C)=C4CCC(=O)O)C(CCC(=O)O)=C3C)C(C=C)=C1C.[Zn]	POLK inh 3.5µM (no result: WRN inhibitor, POLI inh, POLB inh, Pol eta inh, FEN1 inh)
Cc1ccc(S(=O)(=O)Oc2cccc(/C=N/Nc3ccc(C(=O)O)cc3)c2)cc1	Pol eta inh 79µM
O=C(c1ccc2c(c1)N(Cc1cccc(F)c1)C(=O)c1ccccc1S2)N1CCOCC1	POLI inh inconclusive, POLB inh 50µM, Pol eta inh inconclusive (no result: WRN inhibitor)
CC(=O)Nc1ccc(SCC(=O)c2ccc(Br)s2)cc1	POLI inh inconclusive
COc1cc(/C=C(\C#N)C(=O)Nc2cccc(C(=O)O)c2)ccc1OCc1ccc(C)cc1	POLB inh inconclusive
O=S(=O)(Nc1c(Br)cc(Br)c2cccnc12)C1CC1	POLI inh 13µM, FEN1 inh inconclusive (no result: WRN inhibitor, POLB inh, Pol eta inh)
O=C(CCC1CCCN(C(=O)c2ccc3cc[nH]c3c2)C1)N1CCN(c2ccccn2)CC1 (stereo not given)	POLB inh 39.8µM
CC1C/C(=N\NC(N)=S)c2cc(Cl)ccc2S1 (stereo not given)	POLI inh 79µM
COc1ccc(CCNC(=O)COc2ccc([N+](=O)[O-])cc2)cc1	none
COc1cc2c(NC3CCN(C)CC3)nc(N3CCCN(C)CC3)nc2cc1OCCCCCC(N)=O	none (no result: WRN inhibitor, POLB inh, Pol eta inh)
Cc1ccc(NCc2cccn2-c2nnc(N3CCC(C(=O)NCc4ccc(F)cc4)CC3)s2)cc1	none (no result: WRN inhibitor, Pol eta inh)
CCCCCCCCCCCCOCCOCCOCCOCCOCCOCCOCCOCCOCCO	none (no result: WRN inhibitor, POLI inh, POLB inh, Pol eta inh, FEN1 inh)
CCCCCCC(=O)N(O)C1CC(=O)N(c2ccc(Cl)cc2)C1=O (stereo not given)	WRN inhibitor 79µM
Cc1ccc(-c2nc(-c3cc4cc(Cl)ccc4oc3=O)sc2C)cc1	none (no result: WRN inhibitor, POLB inh, Pol eta inh)
CCCc1ccc(C2Sc3ccccc3NC3=C2C(=O)c2ccccc23)cc1 (stereo not given)	none (no result: WRN inhibitor)
COc1cc2c(cc1OC)-c1c(oc3cc(O)cc(O)c3c1=O)CO2	POLK inh 31.6µM (no result: WRN inhibitor, POLI inh, POLB inh, Pol eta inh, FEN1 inh)
Cc1nn(CCCC(=O)NCCc2ccc(Cl)cc2)c(=O)c2c1sc1ccccc12	POLB inh inconclusive, FEN1 inh 44.7µM, POLK inh inconclusive (no result: WRN inhibitor)

Assay outcomes: PubChem BioAssay, National Center for Advancing Translational Sciences (NCATS)
